Peptide text beside a SMILES is read from it. * marks the point of attachment. Boc = CC(C)(C)OC(=O)*
experiment: growth suppression of yeast trafficking mutant, preliminary HTS, modulators of trafficking downstream of Golgi apparatus project, 1536-format plate, OD 615 nm (AID 637); details: yeast transport mutant growth, absorbance 615 nm, 18 h; hits give high values; in the data active means inhibition above about 30%; inactive means the rest

inhibition, inactive:
Cc1ccc(NC2c3ncccc3C(=O)N2C2CCCCC2)cc1C (stereo not given) 11.5%, O=C(O)c1c[nH]c2ccc(S(=O)(=O)N3CCN(c4ccc(F)cc4)CC3)cc2c1=O -6.45%, O=C(O)Cn1cc2c(n1)CCCC2 5.41%, O=C1CC(c2ccc(Cl)cc2)n2nc(N3C(=O)c4ccccc4C3=O)nc2N1 (stereo not given) 4.59%, CCc1nnc(NC(=O)CSc2nnc(-c3ccc(OC)cc3)n2C)s1 1.8%, COc1cccc(NC(=O)Nc2cccs2)c1 -2.3%, Cn1c(=O)c2c(nc(NCCCO)n2CCc2ccccc2)n(C)c1=O -2.83%, CC(=O)c1coc2ccc(OCC(=O)O)cc12 -4.26%, CCCN(Cc1cc2ccc(C)cc2[nH]c1=O)C(=O)c1cccnc1 -3.28%, CCOP(=O)(c1ccc(N(C)C)cc1)C(O)c1ccccc1OC (stereo not given) -3.65%, CCOCCCn1c(=S)[nH]c2cc3c(cc2c1=O)OCO3 -2.79%, COc1ccc(CCNC(=O)C2CCN(Cc3nc(-c4cccc(Cl)c4)oc3C)CC2)cc1OC -1.45%, c1csc(-c2nc3nc4ccccc4nc3n2Cc2ccc3c(c2)OCO3)c1 0.79%, CC(C)CC(NC(=O)OC(C)(C)C)C(=O)NC(C(=O)NC(C)C(N)=O)C(C)C (stereo not drawn) (Boc-Leu-Val-Ala-NH2; configuration not given here) -3.23%, COc1ccc(-c2ccc(Nc3ccc(S(=O)(=O)N4CCCC4)cc3)nn2)cc1OC -1.97%

— PubChem BioAssay
